Data on four compounds can be found in ChEMBL document CHEMBL2218924, “A broad activity screen in support of a chemogenomic map for kinase signalling research and drug discovery” (Biochem J, 2013).

Assay [1] has as its target Serine/threonine-protein kinase SIK1 (Homo sapiens) (UniProt P57059). The note with it: at 10 µM.
Assay [2] addresses Serine/threonine-protein kinase PLK2 (Homo sapiens) (UniProt Q9NYY3). The note with it: at 1 µM.
For assay [3] the target is unchanged. To be noted: at 10 µM.
Assay [4] concerns the target Tyrosine-protein kinase SYK (Homo sapiens) (UniProt P43405). To be noted: at 1 µM.
The target is the same in assay [5]. To be noted: at 10 µM.
For assay [6], the target named is T1, Serine/threonine-protein kinase TAO1 (Homo sapiens) (UniProt Q7L7X3).
T1 sequence (whole entry): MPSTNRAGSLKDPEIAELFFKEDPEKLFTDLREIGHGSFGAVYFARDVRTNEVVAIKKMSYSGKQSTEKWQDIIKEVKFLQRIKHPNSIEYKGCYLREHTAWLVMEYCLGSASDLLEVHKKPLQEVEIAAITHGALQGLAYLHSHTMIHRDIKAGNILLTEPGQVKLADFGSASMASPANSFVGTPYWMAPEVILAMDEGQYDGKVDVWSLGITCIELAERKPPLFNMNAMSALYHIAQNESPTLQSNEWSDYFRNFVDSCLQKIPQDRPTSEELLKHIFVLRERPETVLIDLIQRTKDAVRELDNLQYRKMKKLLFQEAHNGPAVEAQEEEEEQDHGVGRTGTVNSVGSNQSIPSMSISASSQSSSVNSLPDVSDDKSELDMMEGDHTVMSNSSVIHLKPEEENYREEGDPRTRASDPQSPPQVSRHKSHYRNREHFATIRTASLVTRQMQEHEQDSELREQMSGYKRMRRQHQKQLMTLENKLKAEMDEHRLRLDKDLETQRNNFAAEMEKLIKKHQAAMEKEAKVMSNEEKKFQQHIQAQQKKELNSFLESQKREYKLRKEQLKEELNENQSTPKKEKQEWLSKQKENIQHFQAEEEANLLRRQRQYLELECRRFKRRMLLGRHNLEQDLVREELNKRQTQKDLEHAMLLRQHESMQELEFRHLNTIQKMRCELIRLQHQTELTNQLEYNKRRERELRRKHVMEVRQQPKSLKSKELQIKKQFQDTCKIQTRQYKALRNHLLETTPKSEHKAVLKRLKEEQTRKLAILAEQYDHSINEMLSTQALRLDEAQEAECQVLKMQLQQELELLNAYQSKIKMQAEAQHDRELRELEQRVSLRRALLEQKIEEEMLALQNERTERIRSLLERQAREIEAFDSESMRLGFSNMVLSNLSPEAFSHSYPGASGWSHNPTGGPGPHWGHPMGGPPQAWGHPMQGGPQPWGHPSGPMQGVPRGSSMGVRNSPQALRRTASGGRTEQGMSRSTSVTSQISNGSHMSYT
To be noted: at 1 µM.

In assay [7] the target is T1, Serine/threonine-protein kinase TAO1 (Homo sapiens). To be noted: at 10 µM.
Assay [8] concerns the target T2, Serine/threonine-protein kinase TAO2 (Homo sapiens) (UniProt Q9UL54).
T2 sequence (whole entry): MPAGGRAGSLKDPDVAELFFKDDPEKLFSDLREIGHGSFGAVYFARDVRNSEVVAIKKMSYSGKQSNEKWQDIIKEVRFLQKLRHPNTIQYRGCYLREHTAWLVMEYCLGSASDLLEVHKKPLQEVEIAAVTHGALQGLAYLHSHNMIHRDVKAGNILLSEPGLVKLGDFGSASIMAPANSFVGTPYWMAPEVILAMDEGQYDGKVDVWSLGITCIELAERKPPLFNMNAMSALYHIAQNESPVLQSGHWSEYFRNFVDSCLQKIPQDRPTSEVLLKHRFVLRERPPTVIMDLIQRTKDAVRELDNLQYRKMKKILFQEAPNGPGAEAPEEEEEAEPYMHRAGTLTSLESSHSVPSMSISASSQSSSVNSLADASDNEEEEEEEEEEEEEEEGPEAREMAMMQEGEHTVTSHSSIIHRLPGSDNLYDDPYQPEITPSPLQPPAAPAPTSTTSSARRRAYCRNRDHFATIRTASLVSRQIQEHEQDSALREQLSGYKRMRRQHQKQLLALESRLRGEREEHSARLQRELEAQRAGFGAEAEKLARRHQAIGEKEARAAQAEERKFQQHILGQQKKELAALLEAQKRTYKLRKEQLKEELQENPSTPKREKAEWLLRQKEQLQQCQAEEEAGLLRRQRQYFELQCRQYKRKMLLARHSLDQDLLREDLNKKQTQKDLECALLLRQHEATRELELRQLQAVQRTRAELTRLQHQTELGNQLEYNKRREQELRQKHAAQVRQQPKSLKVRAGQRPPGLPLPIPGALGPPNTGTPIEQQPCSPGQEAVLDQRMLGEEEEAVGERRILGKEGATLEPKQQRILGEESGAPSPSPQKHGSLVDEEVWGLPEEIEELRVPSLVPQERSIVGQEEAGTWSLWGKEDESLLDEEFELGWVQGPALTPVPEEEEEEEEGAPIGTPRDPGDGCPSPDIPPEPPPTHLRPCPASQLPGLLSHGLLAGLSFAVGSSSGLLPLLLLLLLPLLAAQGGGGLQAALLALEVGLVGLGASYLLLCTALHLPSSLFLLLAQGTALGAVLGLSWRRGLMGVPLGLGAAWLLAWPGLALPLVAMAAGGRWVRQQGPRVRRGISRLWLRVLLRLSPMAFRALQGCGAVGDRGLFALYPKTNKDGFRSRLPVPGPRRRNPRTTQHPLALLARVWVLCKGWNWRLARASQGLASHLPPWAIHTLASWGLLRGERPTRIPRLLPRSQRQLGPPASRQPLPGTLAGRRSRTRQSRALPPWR
The note with it: at 1 µM.

Assay [9] deals with T3, Serine/threonine-protein kinase TBK1 (Homo sapiens) (UniProt Q9UHD2).
T3 sequence (whole entry): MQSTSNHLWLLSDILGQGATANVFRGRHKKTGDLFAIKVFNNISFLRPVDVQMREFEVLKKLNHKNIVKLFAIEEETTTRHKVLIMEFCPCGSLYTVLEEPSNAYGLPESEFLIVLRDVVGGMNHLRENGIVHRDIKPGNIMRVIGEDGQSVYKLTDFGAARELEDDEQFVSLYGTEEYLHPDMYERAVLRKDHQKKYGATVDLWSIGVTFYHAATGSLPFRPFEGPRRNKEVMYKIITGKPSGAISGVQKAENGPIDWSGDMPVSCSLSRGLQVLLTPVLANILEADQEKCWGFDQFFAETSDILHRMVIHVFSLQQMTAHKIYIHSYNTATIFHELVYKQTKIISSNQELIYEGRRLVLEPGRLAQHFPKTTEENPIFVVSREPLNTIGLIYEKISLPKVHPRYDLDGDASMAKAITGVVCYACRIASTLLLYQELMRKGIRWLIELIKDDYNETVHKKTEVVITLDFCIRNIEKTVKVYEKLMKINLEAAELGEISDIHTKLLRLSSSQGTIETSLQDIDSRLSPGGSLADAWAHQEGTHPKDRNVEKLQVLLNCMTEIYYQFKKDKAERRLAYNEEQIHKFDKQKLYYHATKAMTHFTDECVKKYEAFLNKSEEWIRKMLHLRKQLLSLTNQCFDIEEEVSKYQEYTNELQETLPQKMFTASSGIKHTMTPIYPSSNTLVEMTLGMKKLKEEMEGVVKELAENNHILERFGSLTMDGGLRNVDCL
To be noted: at 1 µM.

For assay [10], the target named is SRSF protein kinase 1 (Homo sapiens) (UniProt Q96SB4). To be noted: at 1 µM.
Sequence of SRSF protein kinase 1 (Homo sapiens) (Q96SB4 whole entry): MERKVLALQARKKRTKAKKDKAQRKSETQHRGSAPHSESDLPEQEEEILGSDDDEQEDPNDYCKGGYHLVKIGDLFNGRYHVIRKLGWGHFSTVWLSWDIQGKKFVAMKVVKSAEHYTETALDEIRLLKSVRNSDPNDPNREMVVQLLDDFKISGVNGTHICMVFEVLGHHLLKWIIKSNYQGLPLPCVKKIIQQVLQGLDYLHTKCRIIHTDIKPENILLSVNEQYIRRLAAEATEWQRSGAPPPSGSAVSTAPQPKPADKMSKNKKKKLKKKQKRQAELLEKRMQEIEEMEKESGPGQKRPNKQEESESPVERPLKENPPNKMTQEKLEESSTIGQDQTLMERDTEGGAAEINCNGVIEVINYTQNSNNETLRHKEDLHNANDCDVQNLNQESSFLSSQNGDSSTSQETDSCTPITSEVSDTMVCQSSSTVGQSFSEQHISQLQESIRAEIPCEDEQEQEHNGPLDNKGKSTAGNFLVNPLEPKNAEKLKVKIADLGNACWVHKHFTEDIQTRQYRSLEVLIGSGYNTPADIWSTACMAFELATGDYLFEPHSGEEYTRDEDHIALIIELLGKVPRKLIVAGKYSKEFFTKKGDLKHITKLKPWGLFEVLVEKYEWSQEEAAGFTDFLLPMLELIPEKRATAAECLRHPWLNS
The target is the same in assay [11]. The note with it: at 10 µM.
Assay [12] concerns the target SRSF protein kinase 2 (Homo sapiens) (UniProt P78362). The note with it: at 1 µM.
Assay [13] shares this target. The note with it: at 10 µM.
Assay [14] has as its target Serine/threonine-protein kinase 33 (Homo sapiens) (UniProt Q9BYT3). The note with it: at 1 µM.
For assay [15] the target is unchanged. The note with it: at 10 µM.
Assay [16] deals with T4, Mitogen-activated protein kinase kinase kinase 7 (Homo sapiens) (UniProt O43318).
T4 sequence (whole entry): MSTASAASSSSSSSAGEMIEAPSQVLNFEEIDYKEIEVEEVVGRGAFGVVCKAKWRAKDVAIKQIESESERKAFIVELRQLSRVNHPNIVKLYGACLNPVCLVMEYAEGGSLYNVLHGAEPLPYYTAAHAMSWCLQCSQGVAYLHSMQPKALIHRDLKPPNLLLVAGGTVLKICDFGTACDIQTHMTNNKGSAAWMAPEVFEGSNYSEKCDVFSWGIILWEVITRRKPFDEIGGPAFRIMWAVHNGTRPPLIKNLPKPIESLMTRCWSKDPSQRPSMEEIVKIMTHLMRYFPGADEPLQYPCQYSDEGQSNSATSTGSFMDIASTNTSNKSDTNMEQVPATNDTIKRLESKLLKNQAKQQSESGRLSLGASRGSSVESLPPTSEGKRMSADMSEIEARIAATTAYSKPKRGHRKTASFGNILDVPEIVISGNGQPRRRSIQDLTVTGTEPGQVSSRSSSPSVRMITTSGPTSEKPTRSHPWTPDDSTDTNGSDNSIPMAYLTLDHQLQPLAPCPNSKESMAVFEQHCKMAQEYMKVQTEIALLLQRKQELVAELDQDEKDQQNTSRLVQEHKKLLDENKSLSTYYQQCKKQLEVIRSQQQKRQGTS
The note with it: at 1 µM.

Assay [17] has as its target T2, Serine/threonine-protein kinase TAO2 (Homo sapiens). To be noted: at 10 µM.
Assay [18] concerns the target T5, Serine/threonine-protein kinase TAO3 (Homo sapiens) (UniProt Q9H2K8).
T5 sequence (whole entry): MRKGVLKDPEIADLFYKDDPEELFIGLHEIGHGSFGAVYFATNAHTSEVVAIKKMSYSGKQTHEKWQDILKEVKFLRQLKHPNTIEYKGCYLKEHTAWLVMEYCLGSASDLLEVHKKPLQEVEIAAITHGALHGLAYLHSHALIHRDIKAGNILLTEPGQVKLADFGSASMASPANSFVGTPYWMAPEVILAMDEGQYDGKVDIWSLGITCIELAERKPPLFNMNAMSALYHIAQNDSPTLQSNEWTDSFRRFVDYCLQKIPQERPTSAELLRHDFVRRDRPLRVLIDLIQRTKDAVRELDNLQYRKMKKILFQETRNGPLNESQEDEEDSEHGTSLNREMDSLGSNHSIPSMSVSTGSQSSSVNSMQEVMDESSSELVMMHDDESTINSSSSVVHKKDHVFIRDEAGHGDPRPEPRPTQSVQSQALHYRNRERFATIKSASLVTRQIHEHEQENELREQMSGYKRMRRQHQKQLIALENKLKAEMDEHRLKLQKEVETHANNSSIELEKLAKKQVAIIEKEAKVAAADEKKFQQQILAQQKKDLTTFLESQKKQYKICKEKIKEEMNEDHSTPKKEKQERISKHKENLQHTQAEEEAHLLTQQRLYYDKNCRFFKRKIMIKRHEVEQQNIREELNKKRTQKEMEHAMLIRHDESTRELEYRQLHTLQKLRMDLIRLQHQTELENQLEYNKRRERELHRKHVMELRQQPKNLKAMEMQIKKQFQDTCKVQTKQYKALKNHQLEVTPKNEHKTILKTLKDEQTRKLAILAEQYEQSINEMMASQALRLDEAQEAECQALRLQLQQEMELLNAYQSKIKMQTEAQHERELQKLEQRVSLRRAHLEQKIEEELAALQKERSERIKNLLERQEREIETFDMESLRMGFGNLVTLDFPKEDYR
The note with it: at 1 µM.

Assay [19] concerns the target T5, Serine/threonine-protein kinase TAO3 (Homo sapiens). The note with it: at 10 µM.
The target of assay [20] is T4, Mitogen-activated protein kinase kinase kinase 7 (Homo sapiens). The note with it: at 10 µM.

Sequence of Serine/threonine-protein kinase SIK1 (Homo sapiens) (P57059 whole entry): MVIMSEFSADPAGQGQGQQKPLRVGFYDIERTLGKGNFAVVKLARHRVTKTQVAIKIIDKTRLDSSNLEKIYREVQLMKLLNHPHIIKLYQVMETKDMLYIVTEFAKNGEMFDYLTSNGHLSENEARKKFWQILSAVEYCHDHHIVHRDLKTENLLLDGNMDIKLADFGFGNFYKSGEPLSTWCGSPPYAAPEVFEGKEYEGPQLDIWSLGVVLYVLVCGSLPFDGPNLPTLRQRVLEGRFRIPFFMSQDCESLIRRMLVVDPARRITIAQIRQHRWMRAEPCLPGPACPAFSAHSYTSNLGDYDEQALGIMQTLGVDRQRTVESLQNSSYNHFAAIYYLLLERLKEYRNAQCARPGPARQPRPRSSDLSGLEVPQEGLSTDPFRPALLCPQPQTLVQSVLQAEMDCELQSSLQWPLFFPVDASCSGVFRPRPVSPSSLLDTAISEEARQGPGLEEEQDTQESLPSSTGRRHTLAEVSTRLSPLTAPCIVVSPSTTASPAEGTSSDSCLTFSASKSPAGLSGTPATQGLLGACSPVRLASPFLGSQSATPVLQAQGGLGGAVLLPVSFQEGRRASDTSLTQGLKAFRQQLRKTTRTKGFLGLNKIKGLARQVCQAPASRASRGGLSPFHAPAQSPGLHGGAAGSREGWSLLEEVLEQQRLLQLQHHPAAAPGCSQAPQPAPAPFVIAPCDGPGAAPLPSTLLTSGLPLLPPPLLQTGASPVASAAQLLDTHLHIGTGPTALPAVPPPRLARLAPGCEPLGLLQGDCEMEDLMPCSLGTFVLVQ
Sequence of Serine/threonine-protein kinase PLK2 (Homo sapiens) (Q9NYY3 whole entry, looked up): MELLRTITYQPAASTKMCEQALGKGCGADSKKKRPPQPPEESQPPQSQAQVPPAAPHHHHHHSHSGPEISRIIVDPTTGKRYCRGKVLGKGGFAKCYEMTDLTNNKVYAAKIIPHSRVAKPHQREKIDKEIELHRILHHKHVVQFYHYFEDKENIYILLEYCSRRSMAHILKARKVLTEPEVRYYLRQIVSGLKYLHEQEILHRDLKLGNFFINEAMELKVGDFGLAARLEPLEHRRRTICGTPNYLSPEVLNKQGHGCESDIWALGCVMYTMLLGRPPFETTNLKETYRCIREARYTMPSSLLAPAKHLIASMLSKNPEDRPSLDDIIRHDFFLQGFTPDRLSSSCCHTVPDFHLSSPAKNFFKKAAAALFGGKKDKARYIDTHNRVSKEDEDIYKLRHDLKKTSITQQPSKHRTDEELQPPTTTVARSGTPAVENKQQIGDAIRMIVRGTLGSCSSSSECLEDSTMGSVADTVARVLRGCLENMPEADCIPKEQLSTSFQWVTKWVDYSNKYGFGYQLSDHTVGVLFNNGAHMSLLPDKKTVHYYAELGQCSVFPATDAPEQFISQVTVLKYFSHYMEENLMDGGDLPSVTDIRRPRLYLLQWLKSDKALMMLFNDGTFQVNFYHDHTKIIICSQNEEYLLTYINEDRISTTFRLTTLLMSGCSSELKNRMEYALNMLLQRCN
Sequence of Serine/threonine-protein kinase 33 (Homo sapiens) (Q9BYT3 whole entry, looked up): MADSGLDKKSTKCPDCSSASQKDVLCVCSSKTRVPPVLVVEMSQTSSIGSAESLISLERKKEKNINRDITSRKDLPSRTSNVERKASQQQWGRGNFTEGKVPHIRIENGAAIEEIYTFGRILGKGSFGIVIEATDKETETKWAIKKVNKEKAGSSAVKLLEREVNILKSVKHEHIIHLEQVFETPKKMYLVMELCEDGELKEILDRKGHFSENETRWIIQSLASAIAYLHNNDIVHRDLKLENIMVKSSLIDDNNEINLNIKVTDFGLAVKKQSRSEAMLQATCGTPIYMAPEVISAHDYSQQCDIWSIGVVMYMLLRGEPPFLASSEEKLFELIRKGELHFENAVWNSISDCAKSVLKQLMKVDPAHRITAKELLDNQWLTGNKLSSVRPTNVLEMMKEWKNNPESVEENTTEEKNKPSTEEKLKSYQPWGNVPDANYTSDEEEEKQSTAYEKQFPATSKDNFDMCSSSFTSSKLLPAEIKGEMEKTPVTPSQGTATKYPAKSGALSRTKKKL
Sequence of SRSF protein kinase 2 (Homo sapiens) (P78362 whole entry, looked up): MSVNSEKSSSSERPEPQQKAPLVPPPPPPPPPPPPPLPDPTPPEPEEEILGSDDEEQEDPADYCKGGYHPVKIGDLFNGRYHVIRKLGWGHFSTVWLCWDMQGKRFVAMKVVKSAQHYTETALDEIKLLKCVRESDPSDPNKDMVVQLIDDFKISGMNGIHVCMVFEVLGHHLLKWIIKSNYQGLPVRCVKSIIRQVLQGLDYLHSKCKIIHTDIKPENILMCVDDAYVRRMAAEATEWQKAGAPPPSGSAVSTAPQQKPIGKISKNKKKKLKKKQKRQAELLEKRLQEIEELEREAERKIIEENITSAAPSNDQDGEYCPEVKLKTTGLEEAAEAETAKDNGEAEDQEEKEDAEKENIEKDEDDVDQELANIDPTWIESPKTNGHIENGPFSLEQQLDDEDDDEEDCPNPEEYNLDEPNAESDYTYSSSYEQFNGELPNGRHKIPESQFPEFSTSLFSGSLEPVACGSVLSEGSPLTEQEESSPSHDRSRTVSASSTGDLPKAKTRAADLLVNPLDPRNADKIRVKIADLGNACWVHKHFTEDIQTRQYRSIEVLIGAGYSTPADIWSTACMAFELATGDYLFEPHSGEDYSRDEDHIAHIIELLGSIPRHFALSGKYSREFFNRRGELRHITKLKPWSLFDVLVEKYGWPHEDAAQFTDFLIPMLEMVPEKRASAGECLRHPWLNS

As to `O=C1Nc2ccc(Br)cc2/C1=C\c1cc2c([nH]1)CCCC2`, the residual activity was found to be 107% in [1]; 105% in [2]; 99% in assay [3]; 123% in assay [4]; 100% in [5]; 104% in assay [6]. Besides, the residual activity in [7] is 98%; in assay [8], 111%; in assay [9], 59%.
Consider `O=C1NC(=O)c2cc(Nc3ccc(F)cc3)c(Nc3ccc(F)cc3)cc21`, for which the residual activity in [1] was 0%; in assay [10], 102%; in assay [11], 93%; in [12], 96%; in assay [13] it was 95%; in [14], 95%. The residual activity is 101% in assay [15]; 97% in assay [2]; 96% in [3]; 118% in assay [4]; 78% in assay [5]; 83% in assay [16]. Besides, the residual activity in [6] came out at 83%; in [7], 39%; in assay [8], 63%; in [17], 21%; in assay [18] it was 79%; in assay [19], 37%. Moreover, in [9], the residual activity was determined as 69%.
In the case of `c1ccc(-c2n[nH]c3c2oc2ccccc23)cc1`, the residual activity in assay [1] stood at 8%; in assay [12] it was 98%; in [13], 89%; in [14], 94%; in [15], 81%; in assay [2] it was 94%. The residual activity in [3] is 89%; in assay [4] it was 115%; in assay [5], 82%; in assay [16], 88%; in assay [20], 100%; in assay [7], 72%. The residual activity in assay [8] is 98%; in assay [17], 78%; in [18], 95%; in assay [19], 73%; in assay [9] it was 67%.
With `CCN(CC)C(=O)c1ccc(Nc2nc(OCC3CCCCC3)c3nc[nH]c3n2)cc1`, the residual activity in assay [1] was 4%; in [11] it was 43%; in assay [12], 74%; in [13], 31%; in [14], 82%; in [15], 18%. In addition, the residual activity amounted to 64% in [4]; 13% in [5]; 47% in [16]; 7% in assay [20]; 52% in assay [6]; 10% in assay [7]. Besides, the residual activity came out at 51% in assay [8]; 6% in assay [17]; 70% in [18]; 16% in assay [19]; 15% in [9].
